Compounds without any hit were thinned out: in the full panel of roughly 83,000, 20% have a hit.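 Method: cells in 96-well plates; compound added at one concentration; 48 h incubation; percent growth measured; values under 10 scored active.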 Activity calls are given as the source filed them.
Columns and labels:
Assay in all cases: NCI-60 one-dose screen, 48 h (100 = growth as untreated, 0 = no growth, -100 = all killed)
Conditions in all cases: 10 µM unless noted
[1] = tested on: DU-145 prostate
[2] = tested on: K-562 leukemia
[3] = tested on: MALME-3M melanoma
[4] = tested on: MDA-MB-231 breast
[5] = tested on: RXF 393 renal
[6] = tested on: SF-268 CNS
[7] = tested on: SF-295 CNS
[8] = tested on: SF-539 CNS
[9] = tested on: UACC-257 melanoma
[10] = tested on: M14 melanoma
[11] = tested on: HCT-15 colon
[12] = tested on: HT29 colon
[13] = tested on: SNB-75 CNS
[14] = tested on: SNB-19 CNS
[15] = tested on: U251 CNS
[16] = tested on: PC-3 prostate
[17] = tested on: SK-MEL-5 melanoma
[18] = tested on: UACC-62 melanoma
[19] = tested on: LOX IMVI melanoma
[20] = tested on: SK-MEL-28 melanoma

Measured: growth

CCN1CCN(C(=O)[C@]23CC[C@@H](C)[C@H](C)[C@@H]2C2=CC[C@@H]4[C@@]5(C)C/C(=C/c6ccncc6)C(=O)C(C)(C)[C@@H]5CC[C@@]4(C)[C@]2(C)CC3)CC1
inactive: [1] 41.8% | [6] 49% | [7] 28.5% | [9] 25.6% | [10] 25.4% | [13] 19.5% | [14] 47.3% | [15] 15.2% | [16] 19.3% | [18] 43.1%
active: [2] 9.31% | [3] -9.75% | [4] 2.96% | [5] -18.7% | [8] -80.2% | [11] -53.2% | [12] 1.6% | [17] -12.3% | [19] -95.3% | [20] -45.7%

C#Cc1ccc(NC(=O)Cc2ccc(/C=C/C(=O)c3nccn3C)cc2)cc1
active: [12] 6.76%
inactive: [1] 12.6% | [2] 18.2% | [3] 95.7% | [4] 54.4% | [5] 21.8% | [6] 38% | [7] 77% | [8] 26.3% | [9] 103% | [10] 98.6% | [11] 23% | [13] 12.7% | [14] 39.3% | [15] 15.1% | [16] 39.6% | [17] 87.3% | [18] 72.9% | [19] 24.1% | [20] 107%

C=C(c1ccc(C(=O)O)c(F)c1)c1cc2c(cc1C)C(C)(C)C=CC2(C)C
inactive: [1] 94.7% | [2] 73.9% | [3] 54.4% | [4] 88% | [5] 96.9% | [6] 74.3% | [7] 66.5% | [8] 72.2% | [9] 80.5% | [10] 91.1% | [11] 79.3% | [12] 80.7% | [13] 89.9% | [14] 67.9% | [15] 65.7% | [16] 70.3% | [17] 69.7% | [18] 81.1% | [19] 81.4% | [20] 98.4%

C=CCOC(=O)C1=C(C)N(CC)C(=O)N(CC)C1c1c(Cl)n(C)c2ccccc12 (stereo not given)
inactive: [1] 99.4% | [2] 93% | [3] 96.2% | [4] 80.6% | [5] 98.3% | [6] 87.3% | [7] 69.3% | [8] 88.2% | [9] 89.9% | [10] 75.1% | [11] 78.4% | [12] 82.3% | [13] 81.6% | [14] 75.6% | [15] 88.3% | [16] 50.4% | [17] 96.5% | [18] 59.4% | [19] 52.8% | [20] 99.2%

COc1ccc(N/N=C/c2ccc3c(c2)Sc2ccccc2N3C)cc1
inactive: [1] 58.7% | [3] 107% | [4] 84.2% | [5] 105% | [6] 53.7% | [8] 57.1% | [9] 96.1% | [10] 40.9% | [11] 84.5% | [12] 98.6% | [13] 73.5% | [14] 81.1% | [15] 63.9% | [16] 44.4% | [17] 77% | [18] 10.8% | [19] 28.1% | [20] 100%
active: [2] 4.21% | [7] 6.85%

COc1ccc(Nc2nc(Nc3cc(C)[nH]n3)c3cc(OC)c(OC)cc3n2)cc1
active: [1] -86.2% [20 µM] | [2] -10.8% [20 µM] | [3] -97.7% [20 µM] | [4] -94.2% [20 µM] | [5] -94.4% [20 µM] | [6] -66.8% [20 µM] | [7] -94.2% [20 µM] | [8] -97.2% [20 µM] | [9] -76.8% [20 µM] | [10] -75.6% [20 µM] | [11] -83.1% [20 µM] | [12] -61.2% [20 µM] | [13] -94.5% [20 µM] | [14] -99.2% [20 µM] | [15] -69.8% [20 µM] | [16] -80.7% [20 µM] | [17] -84.7% [20 µM] | [18] -98.9% [20 µM] | [19] -92.6% [20 µM] | [20] -95.9% [20 µM]

COc1nc2ccccc2cc1/C=[N+](\[O-])c1ccccc1
inactive: [1] 102% | [2] 13.5% | [3] 60.9% | [4] 57.5% | [5] 85.5% | [6] 65.5% | [7] 93.5% | [8] 34.2% | [9] 93% | [10] 39.6% | [11] 19% | [12] 70% | [13] 73% | [14] 81.8% | [15] 56% | [16] 60.3% | [17] 73.4% | [18] 62.8% | [19] 40.1% | [20] 101%
